According to PubChem BioAssay AID1159580 (chemical genetic matrix, 2015):
About 2,000 (36%) of roughly 5,500 compounds were called active. Roughly 18% stayed inconclusive and do not appear here. Cut-off read from the data, not from the text of the source: active = normalized growth mostly below about 0.91 (no sharp cut-off); inconclusive = no clear call, values can overlap the other calls; inactive = mostly above about 0.92. The list shows a part of the results.

Assay: chemical genetic growth profiling, strain panel (AID 1159580);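 note: tested at 20 µM; growth read once vehicle control cultures reached saturation at 30 °C; 1 = growth at the plate median or of vehicle wells; lower values mean less growth of the strain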
Conditions: S. cerevisiae deletion strains, growth OD

Measured: normalized growth

O=C(CCN1CCCCC1)c1ccc(-c2ccccc2)cc1
inactive: locus YAR019C, strain CDC15, stronger effect = lower value 0.97 | locus YBL105C, strain PKC1, stronger effect = lower value 0.975 | locus YBR135W, strain CKS1, stronger effect = lower value 0.984 | locus YBR136W, strain MEC1, stronger effect = lower value 0.981 | locus YBR160W, strain CDC28, stronger effect = lower value 0.987 | locus YDL017W, strain CDC7, stronger effect = lower value 0.982 | locus YDL028C, strain MPS1, stronger effect = lower value 0.984 | locus YDL108W, strain KIN28, stronger effect = lower value 0.979 | locus YDL132W, strain cdc53, stronger effect = lower value 0.977 | locus YDL214C, strain PRR2, stronger effect = lower value 0.909 | locus YDR052C, strain DBF4, stronger effect = lower value 0.977 | locus YDR054C, strain cdc34, stronger effect = lower value 0.966 | locus YDR226W, strain ADK1, stronger effect = lower value 0.983 | locus YDR477W, strain SNF1, stronger effect = lower value 0.785 | locus YER123W, strain YCK3, stronger effect = lower value 0.892 | locus YER133W, strain GLC7, stronger effect = lower value 0.961 | locus YFL009W, strain cdc4, stronger effect = lower value 0.98 | locus YFL029C, strain CAK1, stronger effect = lower value 0.978 | locus YFR003C, strain YPI1, stronger effect = lower value 0.979 | locus YFR019W, strain FAB1, stronger effect = lower value 0.961 | locus YFR028C, strain CDC14, stronger effect = lower value 0.976 | locus YGR040W, strain KSS1, stronger effect = lower value 0.839 | locus YGR052W, strain FMP48, stronger effect = lower value 0.625 | locus YHR079C, strain IRE1, stronger effect = lower value 0.691 | locus YHR082C, strain KSP1, stronger effect = lower value 0.811 | locus YIL147C, strain SLN1, stronger effect = lower value 0.977 | locus YJL095W, strain BCK1, stronger effect = lower value 0.689 | locus YJL128C, strain PBS2, stronger effect = lower value 0.866 | locus YJL157C, strain FAR1, stronger effect = lower value 0.925 | locus YJR016C, strain ILV3, stronger effect = lower value 0.98 | locus YJR066W, strain TOR1 (second series), stronger effect = lower value 0.898 | locus YJR066W, strain TOR1, stronger effect = lower value 0.733 | locus YKL067W, strain YNK1, stronger effect = lower value 0.93 | locus YKL193C, strain SDS22, stronger effect = lower value 0.976 | locus YLR133W, strain CKI1, stronger effect = lower value 0.908 | locus YLR403W, strain SFP1, stronger effect = lower value 0.755 | locus YML070W, strain DAK1, stronger effect = lower value 0.909 | locus YMR001C, strain CDC5, stronger effect = lower value 0.972 | locus YMR205C, strain PFK2 (second series), stronger effect = lower value 0.941 | locus YMR277W, strain FCP1, stronger effect = lower value 0.974 | locus YNL006W, strain LST8, stronger effect = lower value 0.983 | locus YNL020C, strain ARK1, stronger effect = lower value 0.822 | locus YNL161W, strain CBK1, stronger effect = lower value 0.991 | locus YNL207W, strain RIO2, stronger effect = lower value 0.971 | locus YNL222W, strain SSU72, stronger effect = lower value 0.977 | locus YOL078W, strain AVO1, stronger effect = lower value 0.98 | locus YOL136C, strain PFK27, stronger effect = lower value 0.896 | locus YOR061W, strain CKA2, stronger effect = lower value 0.805 | locus YOR119C, strain RIO1, stronger effect = lower value 0.757 | locus YOR231W, strain MKK1, stronger effect = lower value 0.782 | locus YOR329C, strain SCD5, stronger effect = lower value 0.976 | locus YPL031C, strain PHO85, stronger effect = lower value 0.79 | locus YPL153C, strain RAD53, stronger effect = lower value 0.872 | locus YPL204W, strain HRR25, stronger effect = lower value 0.889 | locus YPL209C, strain IPL1, stronger effect = lower value 0.981 | locus YPR025C, strain CCL1, stronger effect = lower value 0.982 | locus YPR106W, strain ISR1, stronger effect = lower value 0.989 | locus YPR111W, strain DBF20, stronger effect = lower value 0.97 | strain NNK1, stronger effect = lower value 0.966 | strain TSCII, stronger effect = lower value 0.97
active: locus YGR092W, strain DBF2, stronger effect = lower value 0.193 | locus YHR030C, strain SLT2, stronger effect = lower value 0.567 | locus YHR205W, strain SCH9, stronger effect = lower value 0.471 | locus YKL048C, strain ELM1, stronger effect = lower value 0.699 | locus YKL101W, strain HSL1, stronger effect = lower value 0.454 | locus YLR113W, strain HOG1, stronger effect = lower value 0.642 | locus YNL307C, strain MCK1 (second series), stronger effect = lower value 0.246 | locus YPL256C, strain CLN2, stronger effect = lower value 0.684
